Shown are actives, neighbours in structure and some others; about 27% of the full set was active somewhere.
CYP2C19 inhib = blocks human cytochrome P450 2C19 | CYP2C19 Supersomes, luciferin-H EGE luminescence, 30 min | inhibition, % at 5 µM | 21% of 96,000 active;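 active = CYP2C19 inhibition above a set limit at 5 µM in the primary screen, cut at about 50% in these data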
CYP2C9 inhib = inhibitors of human CYP2C9 | 20% of 96,000 active | inhibition, % at 5 µM | CYP2C9 Supersomes, luciferin-H conversion, luminescence | P11712;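 active = blocking of liver enzyme CYP2C9 beyond about 50% at 5 µM, limit read from the data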
Target sequence (P11712 whole entry, looked up): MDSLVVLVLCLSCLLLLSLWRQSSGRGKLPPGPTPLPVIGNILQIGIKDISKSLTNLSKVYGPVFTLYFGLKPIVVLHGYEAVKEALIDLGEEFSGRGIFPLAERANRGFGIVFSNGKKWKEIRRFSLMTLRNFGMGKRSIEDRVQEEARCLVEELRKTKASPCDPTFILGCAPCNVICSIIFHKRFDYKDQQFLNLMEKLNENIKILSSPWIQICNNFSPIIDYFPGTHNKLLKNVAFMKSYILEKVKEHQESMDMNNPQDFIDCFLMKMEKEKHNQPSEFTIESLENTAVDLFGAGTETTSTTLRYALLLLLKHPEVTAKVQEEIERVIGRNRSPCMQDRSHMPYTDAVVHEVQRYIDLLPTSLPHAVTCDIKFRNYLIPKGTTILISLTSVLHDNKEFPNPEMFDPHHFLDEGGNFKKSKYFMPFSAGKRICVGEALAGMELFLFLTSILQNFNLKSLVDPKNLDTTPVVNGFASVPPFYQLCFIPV
CYP2C19 act = cytochrome P450 2C19 (human) activation | 96,000 tested, under 10 active | AID 1025 | recombinant CYP2C19, luciferin-H EGE luminescence; stronger effect = higher value; 0 = fully inhibited enzyme, 1 = untreated enzyme | activation factor at 5 µM | P33261;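 active = activation factor of at least 2 at 5 µM in the primary screen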
sEH activator = activators of human soluble epoxide hydrolase; purified human sEH enzymatic activity, activator screen; activation, % at 2 µM; 0.04% of 91,000 active; AID 717; in the data active = activation above about 37%
sEH inhibitor = inhibitors of human soluble epoxide hydrolase; recombinant human sEH enzymatic activity assay; P34913; AID 707; inhibition, % at 2 µM; 0.34% of 91,000 active; in the data active = inhibition above about 80%
CYP2C9 act = CYP2C9 (human) activation; P11712; activation factor at 5 µM; recombinant CYP2C9, luciferin-H conversion, luminescence; stronger effect = higher value; factor 1 = untreated enzyme, 0 = blocked; 1.4% of 96,000 active;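 active = activation factor of 2 or more for CYP2C9 at a 5 µM dose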
Hits are given with their value; n = inactive; x = no result shown.

SMILES	CYP2C19 inhib	CYP2C9 inhib	CYP2C19 act	sEH activator	sEH inhibitor	CYP2C9 act
CCN(C#N)c1nc(NC(C)C)nc(NC(C)C)n1	n	73	n	n	n	n
Cc1ccc(C)c2[nH]c(=O)c(CN(CC3CCCO3)S(=O)(=O)c3ccc4c(c3)OCCO4)cc12 (stereo not given)	n	60.9	n	n	n	n
CCOC(=O)c1ccc2nc(C(F)(F)F)[nH]c(=O)c2c1	n	60	n	n	n	n
O=C(CSC1=NCCS1)N1CCc2ccccc21	n	63	n	n	n	n
CNC(=O)CN(c1ccc(F)cc1)S(=O)(=O)c1cc(C)ccc1OC	81.6	80.2	n	n	n	n
O=[N+]([O-])c1ccc(Oc2cccc(F)c2)c2ccncc12	85	83	n	n	n	n
O=C(Cn1c(=O)oc2cc(S(=O)(=O)N3CCCC3)ccc21)N1CCc2ccccc2C1	n	64	n	n	n	n
O=C(Nc1ccc(Oc2ccccc2)cc1)C1CCCO1 (stereo not given)	58.4	n	n	n	n	n
Cc1cc(C)nc(SCC(=O)Nc2ccc(S(=O)(=O)NCCO)cc2)n1	n	n	n	n	n	n
O=S(=O)(NCCSc1ccc(Cl)cc1)c1ccc2c(c1)OCCO2	85.7	63.2	n	n	n	n
COCCCn1c(SCC(=O)NC2CCCC2)nnc1-c1ccco1	n	n	n	n	n	n
Cc1csc(NC(=O)CSc2nnc(-c3ccoc3C)n2Cc2ccco2)n1	85.0	88.5	n	n	n	n
O=S(=O)(NCCc1ccncc1)c1ccc(Br)cc1	99.7	97.5	n	n	n	n
C=CCOc1cccc(C2C(C(=O)c3ccco3)=C(O)C(=O)N2CCN(CC)CC)c1 (stereo not given)	n	n	n	x	x	n
COc1ccc(C(C)NC(=O)c2ccccc2)cc1 (stereo not given)	75	n	n	n	n	n
O=C1NC2NC(=O)N(C(Cc3ccccc3)C(=O)O)C2N1 (stereo not given)	n	n	n	n	n	n
Cc1cc(NC(=O)COC(=O)c2ccc(S(=O)(=O)N3CCCc4ccccc43)cc2)no1	n	66	n	n	n	n
O=S(=O)(Nc1ccn(-c2ccccc2)n1)c1ccc(Br)cc1	72	99	n	n	n	n
CC(C)(Oc1ccc(Cl)cc1)C(=O)Nc1ccncc1	99.9	97.1	n	x	x	n
CC1=CCC2C(=O)N(c3nc(C)cc(C)n3)C(=O)C2C1 (stereo not given)	n	n	n	n	n	n
O=c1c([N+](=O)[O-])cc(C(F)(F)F)cn1Cc1c(Cl)cccc1Cl	n	n	n	n	n	n
COc1ccc(Nc2ncnc3c2cnn3Cc2ccc(C)cc2)cc1	n	n	n	n	n	n
CCCNCc1cc(OC)c(OCCC)cc1Cl	x	x	x	n	n	x
O=C(NCC1CCCO1)c1ccccc1-c1nc(-c2ccccc2)no1 (stereo not given)	n	58	n	n	n	n
Cc1ccc(-c2cc(C(=O)n3cnc4ccccc43)c3ccccc3n2)cc1C	n	88	n	n	n	n
SMILES	CYP2C19 inhib	CYP2C9 inhib	CYP2C19 act	sEH activator	sEH inhibitor	CYP2C9 act
C=CCOC(=O)C(C#N)c1nc2ccccc2nc1N1CCN(c2ccccc2OC)CC1 (stereo not given)	n	72	n	x	x	n
CCOC(=O)C1CCN(Cc2ccc(OC)cc2OC)CC1	n	n	n	x	x	n
Cc1nc2c(Br)cc(Br)cc2cc1O	n	62	n	n	n	n
CCOc1cc(-c2nn3cnnc3s2)cc(OCC)c1OCC	n	n	n	n	n	n
COc1nc(N)c(S(=O)(=O)c2ccccc2)cc1C#N	n	n	n	n	n	2.4
CCN(CC)S(=O)(=O)c1cccc(S(=O)(=O)c2cccc(S(=O)(=O)N(CC)CC)c2)c1	91.3	70.5	n	n	n	n
O=C(COC(=O)C1COc2ccccc2O1)NC(=O)Nc1ccc2c(c1)OCCO2 (stereo not given)	n	66.8	n	n	n	n
COc1ccc(-c2nc(-c3ccccc3)[nH]c(=O)c2C#N)cc1	n	65.3	n	n	n	n
COc1ccc(Cl)cc1NC(=O)c1ocnc1C	n	n	n	n	n	2.6
COc1ccccc1CC(=O)Nc1ccc(OC)c(OC)c1	n	n	n	n	n	n
Cc1[nH]n(-c2ccccc2)c(=O)c1CCOC(=O)c1cccc(C(F)(F)F)c1	78	n	n	n	n	n
CC(C)NS(=O)(=O)c1ccc(OCC(=O)Nc2ccccc2F)cc1	n	n	n	n	n	n
COc1ccccc1NC(=O)Cc1noc(CSc2cc(C)c3ccccc3n2)n1	93	n	n	n	n	n
O=c1[nH]c(SCc2ccccc2Cl)nc2c1CCC2	n	n	n	n	n	n
COCCOC(=O)C(C#N)c1nc2ccccc2nc1N1CCN(Cc2ccccc2)CC1 (stereo not given)	80	91	n	x	x	n
COc1ccc(CCNC(=O)CCSc2nc(-c3ccco3)cc(C(F)(F)F)n2)cc1	n	n	n	n	n	n
NC(=O)/C=C\C(=O)Nc1cccc(C(F)(F)F)c1	n	n	n	n	n	n
CCn1nc(NC(=O)c2cccnc2)c2cc3cccc(C)c3nc21	n	n	n	n	n	n
CCCCn1c(-c2csc3c2CCCC3)n[nH]c1=S	70	89	n	n	n	n
Cc1nc(Nc2ccc3c(c2)OCO3)c2oc3ccccc3c2n1	55	66	n	n	n	n
CCn1c(SCC(=O)Nc2cccc(F)c2)nc2c(c1=O)SC(C)C2 (stereo not given)	x	x	x	n	n	x
CC1CCN(c2c(NCc3ccc(C(=O)NCC4COc5ccccc5O4)cc3)c(=O)c2=O)CC1 (stereo not given)	x	x	x	n	n	x
O=C(NCc1ccccc1)c1ccc(C(=O)N(C2CCCCC2)C2CCCCC2)cc1	n	n	n	n	n	n
O=C(NCc1ccccc1)c1cnsn1	n	n	n	n	n	n
CCc1nnc(NC(=O)CSc2nnc(-c3ccccc3O)n2CC)s1	76	77	n	n	n	n
SMILES	CYP2C19 inhib	CYP2C9 inhib	CYP2C19 act	sEH activator	sEH inhibitor	CYP2C9 act
C=C(C)c1cccc(C(C)(C)NC(=O)Nc2ccc3[nH]c(=O)[nH]c3c2)c1	n	n	n	n	n	n
CCCOc1ccc(N2CC(C(=O)Nc3ccccc3F)CC2=O)cc1 (stereo not given)	n	n	n	n	n	n
CCOC(=O)NC(CC(=O)O)c1ccc(OC)cc1 (stereo not given)	n	n	n	n	n	n
COC(=O)C1=C(N)Oc2cc(C)[nH]c(=O)c2C1c1cccnc1 (stereo not given)	n	n	n	n	n	n
Cc1nnc(SCC(=O)Nc2sc3c(c2C#N)CCCC3)[nH]c1=O	n	79	n	n	n	n
COc1ccc(N2CCN(c3ncnc4c3nnn4Cc3ccccc3Cl)CC2)cc1	x	x	x	n	n	x
C=CCOC(=O)C(C#N)c1nc2ccccc2nc1N1CCN(Cc2ccccc2)CC1 (stereo not given)	57	64	n	x	x	n
COc1ccccc1NC(=O)CSc1nc2nc(C)cc(C)c2c(=O)[nH]1	n	52	n	n	n	n

Assay outcomes: PubChem BioAssay, several laboratories
